FMDV antiviral: High Throughput Screening for Foot and Mouth Disease Virus Antivirals. FMDV antiviral cell-based qHTS. Potency, µM (series often up to 57.9 µM), for inactives: at the top dose activity change, negative = inhibition, most hits filed as inhibitors. 410,000 compounds, 1.2% hits. AID 1159524, 2015; calls by dose curve; tested in HEK293T cells; further: read-out not given here; potency means the concentration at half of the fitted maximal effect; on the % scale 0 is the no-effect control and ±100 the full control effect; nearly all actives have a fitted effect of over 45% in size
Lassa entry inh: qHTS for Inhibitors of binding or entry into cells for Lassa Virus; Lassa virus pseudotype entry inhibition, cell reporter; 300,000 compounds, 1.2% hits; Potency, µM (highest dose often 37.9 µM), inactives show at the highest dose activity change, negative = inhibition, most hits filed as inhibitors; calls by dose curve; tested in HEK293 cells; further: potency means the concentration at half of the fitted maximal effect; on the % scale 0 is the no-effect control and ±100 the full control effect; nearly all actives have a fitted effect of over 50% in size
HCV inh: qHTS Assay for Inhibitors of Hepatitis C Virus (HCV). Huh7.5.1 HCVcc-Cre infection, luciferase reporter, 44 h. AID 651820, 2012. 340,000 compounds, 3.4% hits. Potency, µM (doses to about 41.8 µM), for inactives: top-dose activity change, negative = inhibition, hits mostly inhibitors; active means well fitted inhibition curve with a large enough effect; inconclusive means small, poorly fitted or top-dose-only effect, or another doubt; inactive means no such curve, though single readings can be large or run the other way; further: potency means the concentration at half of the fitted maximal effect; on the % scale 0 is the no-effect control and ±100 the full control effect
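HCVcc-Cre virus at an moi near 0.5 was added right after compound to cells cultured 4 h from seeding (1,000 cells/well). Luciferase activity was determined 44 h later, 15 min after substrate addition at RT.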
HCMV inh: qHTS Assay for inhibitors of the human cytomegalovirus (HCMV); activity change, negative = inhibition, % at 57.5 µM; HFF cells, HCMV-luciferase reporter, 72 h; stronger effect = lower value; 410,000 compounds, 4.5% hits; in the data active means activity change below about -60%; inconclusive means no clear call, values can overlap the other calls; inactive means above about -39%; further: on the % scale 0 is the no-effect control and ±100 the full control effect
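Human foreskin fibroblasts infected with luciferase-reporter HCMV at MOI 1 PFU/cell, compounds at two doses. Luciferase measured 72 h post infection; normalized to buffer-only basal and Salinomycin (10uM) controls.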
SARS PLpro yeast: qHTS of Yeast-based Assay for SARS-CoV PLP; Potency, µM (highest dose often 32.9 µM), inactives show at the top dose activity, positive = growth rescue, actives largely listed as activators; 330,000 compounds, 0.19% hits; AID 485353, 2010; S. cerevisiae expressing SARS-CoV PLpro, growth rescue; calls by dose curve; further: potency means the concentration at half of the fitted maximal effect; 0% is about no effect; nearly all actives have a fitted effect of over 55% in size
MARV entry inh: qHTS for inhibitors of binding or entry into cells for Marburg Virus. Marburg virus pseudotyped entry inhibition, cell reporter. Potency, µM (top dose mostly 37.8 µM), without a hit: at the top dose activity change, negative = inhibition, usual class: inhibitors. 300,000 compounds, 1.8% hits. AID 540276, 2011; calls by dose curve; tested in HEK293 cells; further: potency means the concentration at half of the fitted maximal effect; on the % scale 0 is the no-effect control and ±100 the full control effect
Active calls of the source: *; ? = inconclusive; / = no result shown; + = active, no number; ! = not confirmed by another sample; [ ] = dose if it differs, or a comment. The list is not random: actives were taken first. Their share in the collection is about 8%.

SMILES	FMDV antiviral	Lassa entry inh	HCV inh	HCMV inh	SARS PLpro yeast	MARV entry inh
COC(=O)[C@]1(CC=Cc2ccccc2)C=C[C@@H](C)[C@H](c2ccccc2Br)N1C(=O)C(F)(F)F	/	/	/	/	/	12.9%[14.2 µM]
O=C(/C=C/Nc1ccccc1F)c1cccs1	12.6µM*	1.41µM*	8.6%	74.1	-5.3%	6.31µM*
COCCNC(=O)CSc1nc(-c2ccc(C)cc2)[nH]c1-c1ccc(OC)cc1	-6.1%	?	/	-10.1	/	-20.4%[46.1 µM]
COc1ccc([N+](=O)[O-])cc1NCc1cccc([N+](=O)[O-])c1	-10.9%	?	3.98µM*	-3.3	-2.2%	0.8%[46.1 µM]
Cc1cc2[nH]c(=O)c(=O)[nH]c2cc1S(=O)(=O)Nc1cccc(C(F)(F)F)c1	4.2%	3.5%[46.1 µM]	/	10.8	/	/
COc1cnc(-c2ccccn2)nc1Sc1ccc(F)cc1	-19.9%	?	0.562µM*	?	-5.3%	?
COc1cc(C)c(Br)cc1S(=O)(=O)NCc1cccs1	58.7%	-13.9%	4.9%	?	3.3%	-0.7%
O=C(Nc1cccnc1)c1ccco1	/	2.3%	19.0%	-81.8*	8.1%	-3.7%
O=C(CCn1c(=O)c2cccn2c2cccnc21)NCc1cccc(Br)c1	-8.3%	-4.2%[46.1 µM]	/	-60.7*	/	/
Oc1cccc(/C=N/NC(=S)Nc2cccnc2)c1O	58.8%	20.6µM*	?	91.0	-11.9%	?
CC(C)N=c1cc2n(-c3ccc(Cl)cc3)c3ccccc3nc-2cc1Nc1ccc(Cl)cc1	-13.8%	/	-11.5%	-63.6*	/	/
CCc1nc2ccc(C(=O)NCCOc3ccc(OC)cc3)cn2c1N(CC)CCOC	-1.5%	/	/	13.4	/	/
Cc1nc2ccccc2c(=O)n1NC(=O)c1cccc(Cl)c1	-17.4%	?	16.0%	73.1	1.5%	4.6%
COc1ccc(/C=C/c2nc3ccccc3n2Cc2ccccc2OC)cc1	-26.6%	?	?	-97.9*	-29.4%	?
CCCn1c2ccccc2c2cnn(CC(=O)N(CCCOC(C)C)Cc3ccco3)c(=O)c21	?	?	/	-27.0	/	/
CC(C)C[C@@H](CN1CCCC1CN1C(=S)NC[C@@H]1Cc1ccc(O)cc1)N1C[C@H](Cc2ccccc2)N(CC2CCCCC2)C1=S (stereo partly drawn)	?	/	22.4µM*	-70.5*	/	/
Cc1cc(NC(=O)c2ccccc2F)cc(C)c1OCC(=O)N1CCOCC1	15.6%	-18.8%	-2.3%	-97.9*	-1.3%	?
COc1ccc(S(=O)(=O)c2c(C(=O)c3ccc(C)c(C)c3)cnc3ccc(F)cc23)cc1	?	/	/	-39.5	/	?
CCOc1ccc(NC(=O)c2cnsn2)cc1	-16.1%	?	4.1%	72.8	-10.4%	8.91µM*
OCCC1CN(Cc2cnc(-c3ccccc3)s2)CCN1C1CCCCC1 (stereo not drawn)	-12.6%	-16.1%	-24.9%	?	-0.1%	-8.4%[46.1 µM]
Nc1c(C(=O)Nc2ccc(Cl)cc2)sc2nc3c(cc12)N1CCC3CC1	?	?	/	-86.1*	/	0.3%[46.1 µM]
CCn1cc(CCCC(=O)NCc2ccccc2OC)c2ccccc21	-20.6%	/	?	36.6	-3.9%	/
O=C(NCCC1=CCCCC1)C(=O)NCc1ccncc1	-3.5%	0.8%[46.1 µM]	6.4%	-14.2	0.8%	-4.5%[46.1 µM]
CC(=O)Nc1ccc(NC2=CC(=O)c3ccccc3C2=O)cc1	-0.7%	1.3%[46.1 µM]	2.4%	37.9	-0.5%	?
O=C(CCC1N=C2c3ccccc3N=C(SCC(=O)Nc3ccccc3F)N2C1=O)NCc1ccccc1 (stereo not drawn)	3.6%	?	/	-2.9	/	-20.6%[46.1 µM]
SMILES	FMDV antiviral	Lassa entry inh	HCV inh	HCMV inh	SARS PLpro yeast	MARV entry inh
CCn1ccnc1CN(C)Cc1cn(-c2cccc(C)c2)nc1-c1cccc(F)c1	0.0%	/	3.55µM*	-38.2	-3.7%	/
COc1ccc(S(=O)(=O)N2CCN(C(c3ccccc3)c3ccccc3)CC2)cc1NC(C)=O	-4.6%	/	3.16µM*	25.7	0.6%	/
O=C1C2C(C(=O)N1/N=C/c1ccc(N3CCCCC3)o1)C1C=CC2C12CC2 (stereo not drawn)	-8.9%	-0.3%	4.9%	2.7	22.1%	5.5%
Cc1ccc(S(=O)(=O)NC(C)(C)CSc2nnc(Nc3ccccc3)s2)cc1	?	?	17.8µM*	-24.6	-3.7%	?
COc1cc(-c2cc(C(=O)N3CCN(c4ccccn4)CC3)c3ccccc3n2)cc(OC)c1OC	?	-23.7%	12.6µM*	40.2	-0.8%	?
O=C(CCC(=O)N(CC(=O)NC1CCCCC1)Cc1ccccc1)Nc1ccccn1	-18.5%	-23.0%	3.9%	-9.7	0.2%	?
C=CC[C@@H](CC(=O)N(CCO)Cc1ccccc1)C(=O)NC[C@@H](OC(=O)[C@@H](CC=C)CC(=O)OC(C)(C)C)c1ccccc1	?	/	10µM*	-9.4	-3.9%	/
CCn1c(C)c(C)c2cc(C(=O)NCCCN3CCCCC3C)ccc21 (stereo not drawn)	-5.6%	-18.4%[46.1 µM]	-24.8%	+!	?	/
O=C(Nc1ccc(S(=O)(=O)N2CCCC2)cc1)c1cncc(Br)c1	?	/	-14.7%	-26.0	4.5%	/
Cc1ccc(C)c(-c2nnc(NC(=O)C3=COCCO3)o2)c1	18.1%	-0.6%	3.6%	24.8	-10.5%	?
Cc1ccc(N2CCN(c3ccc(NCc4nc5ccccc5n4C)cc3)CC2)cc1	12.6%	-1.6%	?	19.2	5.0%	20.4%
CCn1cc2nc(SCC(=O)Nc3ccc(C)cc3C)n(Cc3ccc(C)cc3)c(=O)c2n1	-10.2%	?	/	?	/	/
COc1ccc(/C=N/N=C2/CC(C)(C)Cc3n[nH]c(=O)cc32)cc1	-9.7%	-1.8%[46.1 µM]	-15.4%	-23.3	1.7%	-0.9%[46.1 µM]
COc1ccc([N+](=O)[O-])cc1NCc1cccnc1	3.9%	?	7.94µM*	10.5	-4.4%	?
N=c1n(CCN2CCCCC2)c2ccccc2n1CC(O)c1ccc(Cl)c(Cl)c1 (stereo not drawn)	/	?	12.6µM*	-97.2*	-3.2%	5.8µM*
Nc1ncnc2c1ncn2C1OC(COP(=O)(O)O)C(O)C1O (stereo not drawn)	4.9%	/	6.6%	101.4	-39.8%	/
Cc1ccc(C(C)C)c(OCCCN(C)Cc2ccccc2)c1	-7.0%	?	-3.7%	-26.9	-4.9%	8.2µM*
O=C(CCS(=O)(=O)c1nc(-c2ccc3c(c2)OCO3)cc(C(F)(F)F)n1)Nc1ccc(F)c(Cl)c1	?	-13.6%[46.1 µM]	/	-99.9*	/	-23.3%[46.1 µM]
O=C(NCc1ccccn1)C(=O)N/N=C/c1ccc2c(c1)OCO2	55.9%	/	-2.4%	-90.5*	0.1%	/
CC1=C(C(=O)Nc2ccc([N+](=O)[O-])cc2)C(c2cccc(C(F)(F)F)c2)NC(=S)N1c1ccccc1 (stereo not drawn)	-15.8%	?	?	-98.3*	-0.7%	?
Cc1cn2c(=O)cc(COC(=O)c3cccc(NC(=O)COc4ccccc4Cl)c3)nc2s1	8.91µM*	29.4%[46.1 µM]	/	45.4	/	/
CCCS(=O)(=O)c1cnc(C2COc3ccccc3O2)nc1N (stereo not drawn)	35.5µM*	/	4.6%	-88.0*	-3.0%	/
CC(C)COc1nc2ccccc2nc1[C@H](C#N)C(=O)NC1CCCCC1	/	/	/	/	/	-1.2%
Cc1csc(CN(C)C(=O)c2sc3ncnc(NCC4CCCO4)c3c2C)n1 (stereo not drawn)	-3.7%	/	/	/	/	/
CC(C)=CCC/C(C)=C/CO/N=C1\C[C@@H](O)[C@@H](O)[C@@H]2[C@@H]3C(=O)N(c4cccc(Oc5ccccc5)c4)C(=O)[C@@H]3CC[C@@H]12	/	/	/	/	/	26.1%[14.2 µM]
Cc1cccc2cc(C(c3nnnn3Cc3ccccc3)N3CCCc4ccccc43)c(=O)[nH]c12 (stereo not drawn)	35.7%	-9.6%[14.3 µM]	/	-82.7*	13.1%	?

Source: PubChem
